According to paper PMC5540273 (PLoS ONE, 2017):

Legend:
Conditions in all cases: concentration: 1 μM, replicates: in singlicate; n = 1
PRKCI = test system: PRKCI
PRKCQ = test system: PRKCQ
PRKD1 = test system: PRKD1
PRKD2 = test system: PRKD2
PRKD3 = test system: PRKD3
PRKG1 = test system: PRKG1
PRKG2 = test system: PRKG2
PRKR = test system: T1, PRKR
T1 construct: gene EIF2AK2

PRKX = test system: PRKX
PRP4 = test system: PRP4
PYK2 = test system: T2, PYK2
T2 construct: gene PTK2B

QSK = test system: QSK
RAF1 = test system: RAF1
RET = test system: RET
RIOK1 = test system: RIOK1
RIOK2 = test system: RIOK2
RIOK3 = test system: RIOK3
RIPK1 = test system: RIPK1
RIPK2 = test system: RIPK2
RIPK4 = test system: RIPK4
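Note: KINOMEscan kinase panel screen.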

Row | Structure (SMILES) | %Inh (PRKCI) | %Inh (PRKCQ) | %Inh (PRKD1) | %Inh (PRKD2) | %Inh (PRKD3) | %Inh (PRKG1) | %Inh (PRKG2) | %Inh (PRKR) | %Inh (PRKX) | %Inh (PRP4) | %Inh (PYK2) | %Inh (QSK) | %Inh (RAF1) | %Inh (RET) | %Inh (RIOK1) | %Inh (RIOK2) | %Inh (RIOK3) | %Inh (RIPK1) | %Inh (RIPK2) | %Inh (RIPK4)
1 | Cc1ccc(NC(=O)c2ccnc(N3CCN(C)CC3)c2)cc1-c1ccc(C(=O)NCC2CC2)cc1 [GW775604] | 0% | 0% | 0% | 2% | 0% | 0% | 0% | 0% | 0% | 0% | 0% | 0% | 10% | 0% | 0% | 0% | 0% | 0% | 0% | 0%
2 | Cc1cccc(Cn2ccn3c(=O)cc(N4CCOCC4)nc23)c1 [GSK2297542] | 14% | 28% | 13% | 7% | 24% | 0% | 9% | 0% | 23% | 1% | 12% | 11% | 7% | 13% | 26% | 29% | 10% | 26% | 11% | 7%
3 | CN(C(=O)c1ccc(-c2cc(-c3c[nH]nc3-c3ccccn3)ccn2)cc1)C1CCOCC1 [GW810083] | 18% | 0% | 10% | 0% | 0% | 0% | 10% | 0% | 0% | 0% | 0% | 0% | 0% | 17% | 54% | 0% | 33% | 0% | 0% | 69%
4 | CCCCCc1nc2c(N)ncnc2n1CCCCC [SKF-97255] | 8% | 0% | 0% | 0% | 0% | 0% | 0% | 0% | 0% | 3% | 21% | 7% | 11% | 0% | 0% | 0% | 0% | 0% | 22% | 7%
5 | Cc1nnc(-c2ccc3occ(-c4ccc(C(C)O)cc4)c3c2)o1 (stereo not shown) | 12% | 5% | 11% | 20% | 0% | 10% | 34% | 0% | 0% | 0% | 2% | 5% | 100% | 11% | 0% | 36% | 0% | 1% | 20% | 0%
6 | CCc1ccnc(/C=C/c2n[nH]c3cc(Sc4ccccc4C(=O)NC)ccc23)c1 | 1% | 0% | 0% | 15% | 0% | 0% | 0% | 0% | 29% | 0% | 0% | 0% | 0% | 83% | 0% | 0% | 0% | 0% | 43% | 0%
7 | O=C1Cc2cc(Nc3nc(NCc4cccc(S(=O)(=O)C(F)(F)F)c4)ncc3C(F)(F)F)ccc2N1 | 0% | 4% | 16% | 0% | 26% | 0% | 1% | 0% | 0% | 10% | 6% | 0% | 0% | 5% | 0% | 35% | 0% | 2% | 0% | 0%
8 | N#Cc1c(N2CCOCC2)sc(-c2ccn[nH]2)c1-c1ccc(Cl)cc1 | 1% | 11% | 0% | 0% | 16% | 0% | 8% | 0% | 12% | 56% | 0% | 0% | 11% | 0% | 0% | 0% | 0% | 6% | 0% | 35%
9 | CNc1ncnc2[nH]ncc12 [SKF-18355] | 0% | 0% | 0% | 0% | 0% | 0% | 0% | 0% | 0% | 0% | 0% | 5% | 23% | 0% | 0% | 0% | 0% | 0% | 0% | 22%
10 | Cc1ccc(C(=O)NCC(N)=O)cc1-n1c(C)cc(OCc2ccc(F)cc2F)c(Br)c1=O | 36% | 26% | 23% | 0% | 15% | 0% | 12% | 0% | 22% | 0% | 15% | 0% | 37% | 5% | 1% | 0% | 0% | 13% | 0% | 0%
11 | Cc1cccc(-c2nc(-c3ccc(S(C)(=O)=O)cc3)sc2-c2ccncc2)c1 | 0% | 9% | 0% | 0% | 0% | 0% | 0% | 2% | 1% | 6% | 2% | 8% | 25% | 14% | 19% | 27% | 0% | 0% | 59% | 0%
12 | N#Cc1ccc(-c2cc(-c3c[nH]nc3-c3ccccn3)ccn2)cc1 [GW693028] | 0% | 15% | 63% | 40% | 0% | 0% | 0% | 0% | 2% | 41% | 0% | 12% | 1% | 12% | 0% | 0% | 0% | 0% | 49% | 5%
13 | CCn1cnc2c(N)ncnc21 [GW345098] | 13% | 0% | 9% | 0% | 23% | 13% | 0% | 0% | 0% | 1% | 8% | 13% | 3% | 0% | 30% | 6% | 8% | 11% | 1% | 6%
14 | COc1cc(Nc2nccc(N3CCC(NC(=O)c4cccc(NC(C)=O)c4)C3)n2)cc(OC)c1OC (stereo not shown) [GSK1379754] | 0% | 24% | 0% | 0% | 0% | 15% | 0% | 0% | 27% | 20% | 14% | 0% | 0% | 29% | 82% | 5% | 61% | 0% | 0% | 28%
15 | O=c1cc(N2CCOCC2)nc2n(Cc3cccc(C(F)(F)F)c3)ccn12 [GSK2297543] | 4% | 8% | 0% | 1% | 0% | 27% | 0% | 8% | 0% | 22% | 3% | 3% | 5% | 0% | 26% | 7% | 19% | 10% | 12% | 0%
16 | O=C(NOCC1CC1)c1ccc(F)c(F)c1Nc1ccc(I)cc1Cl | 0% | 0% | 8% | 0% | 0% | 0% | 0% | 0% | 0% | 0% | 0% | 0% | 0% | 17% | 7% | 0% | 0% | 0% | 0% | 100%
17 | NS(=O)(=O)c1cccc(-c2ccc3nccc(-c4cccc(S(N)(=O)=O)c4)c3c2)c1 [GW867253] | 0% | 0% | 0% | 0% | 0% | 28% | 0% | 4% | 0% | 0% | 12% | 13% | 0% | 0% | 0% | 0% | 0% | 0% | 3% | 0%
18 | CN1c2ccc(NCc3ccc(F)cc3)cc2-c2c(cnn2C)S1(=O)=O | 29% | 12% | 13% | 1% | 0% | 0% | 7% | 0% | 0% | 33% | 0% | 10% | 1% | 0% | 10% | 0% | 0% | 3% | 0% | 0%
19 | Cc1cn2c(=O)cc(N3CCOCC3)nc2n1Cc1cccc(Cl)c1Cl [GSK2334006] | 31% | 28% | 0% | 10% | 18% | 0% | 0% | 0% | 24% | 0% | 13% | 0% | 22% | 21% | 56% | 29% | 4% | 0% | 14% | 6%
20 | CC(C)(C)n1cnc2c(N)ncnc21 [SKF-97359] | 0% | 0% | 0% | 13% | 0% | 12% | 0% | 0% | 0% | 17% | 0% | 0% | 15% | 19% | 2% | 0% | 0% | 0% | 0% | 67%
